The source of these data is PubChem BioAssay (NCATS).

The nature of experiment [1]: qHTS of pediatric cancer cell lines to identify multiple opportunities for drug repurposing: Primary screen for NB-EBc1 cells (AID 1347095). The gist of the method: (§1)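 Primary screen of approved and investigational compounds on cells in growth media at 37 degrees C, 5% CO2. MIPE set at 11-point and NPC set at 8-point dilutions; viability scored by ATP-based luminescence at 48 hours.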
In general terms: Quantitative high-throughput screening tests each substance at several concentrations.

Experiment [2] is described as follows: qHTS of pediatric cancer cell lines to identify multiple opportunities for drug repurposing: Primary screen for U-2 OS cells (AID 1347096). Also: nearly all actives have a fitted effect of over 50% in size. The gist of the method: (§2)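 Cells (500-1,000/well) in growth media were settled 5 h at 37 degrees C, then given compounds for 48 h. Viability was read as CellTiter-Glo luminescence. Primary runs used MIPE at 11 points (0.78 nM-46 µM) and NPC at 8 points (0.59 nM-46 µM); follow-ups used 11 points.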

A short description of experiment [3]: qHTS of pediatric cancer cell lines to identify multiple opportunities for drug repurposing: Primary screen for NB1643 cells (AID 1347099). Also: nearly all actives have a fitted effect of over 50% in size. Also: potency is read from the fitted curve at half-maximal effect. The gist of the method: as §1
Experiment [4] can be described thus: qHTS of pediatric cancer cell lines to identify multiple opportunities for drug repurposing: Primary screen for LAN-5 cells (AID 1347100). The gist of the method:
as §2

Experiment [5] in a line: qHTS of pediatric cancer cell lines to identify multiple opportunities for drug repurposing: Primary screen for BT-12 cells (AID 1347101). Also: nearly all actives have a fitted effect of over 25% in size. Also: potency is read from the fitted curve at half-maximal effect. The method in brief: (§3)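 Cells (500-1,000/well) rested 5 h, then received compounds for 48 h; metabolically active cells were measured by CellTiter-Glo luminescence. Final concentrations spanned up to 46 µM (MIPE, 11-point) or 0.59 nM-46 µM (NPC, 8-point) in primary screens, 11-point in follow-ups.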

A short description of experiment [6]: qHTS of pediatric cancer cell lines to identify multiple opportunities for drug repurposing: Primary screen for Rh18 cells (AID 1347102). Also: nearly all actives have a fitted effect of over 65% in size. The gist of the method:
as §2

Experiment [7] can be described thus: qHTS of pediatric cancer cell lines to identify multiple opportunities for drug repurposing: Primary screen for RD cells (AID 1347104). Also: nearly all actives have a fitted effect of over 55% in size. Also: potency is read from the fitted curve at half-maximal effect. The method in brief: as §1
Experiment [8] can be described thus: qHTS of pediatric cancer cell lines to identify multiple opportunities for drug repurposing: Primary screen for MG 63 (6-TG R) cells (AID 1347105). Also: nearly all actives have a fitted effect of over 50% in size. The gist of the method:
as §1

Experiment [9] can be described thus: qHTS of pediatric cancer cell lines to identify multiple opportunities for drug repurposing: Primary screen for control Hh wild type fibroblast cells (AID 1347106).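 Also: series mostly up to about 46 µM; a drop in luminescence marks cytotoxicity and a rise apparent proliferation; nearly all actives have a fitted effect of over 55% in size.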 The method in brief: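 Viability after 48 h compound treatment at 37C, 500-1,000 cells/well, read as ATP luminescence with CellTiter-Glo. Primary screens used 11-point (MIPE, 0.78 nM-46 µM) or 8-point (NPC, 0.59 nM-46 µM) final concentrations; follow-up screens used 11-point dilutions.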

A short description of experiment [10]: qHTS of pediatric cancer cell lines to identify multiple opportunities for drug repurposing: Primary screen for Rh30 cells (AID 1347107). Also: series mostly up to about 46 µM; nearly all actives have a fitted effect of over 75% in size. The method in brief: as §2
The nature of experiment [11]: qHTS of pediatric cancer cell lines to identify multiple opportunities for drug repurposing: Primary screen for Rh41 cells (AID 1347108).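 Also: series mostly up to about 46 µM; luminescence drop marks cytotoxic hits; nearly all actives have a fitted effect of over 70% in size.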 The method in brief: as §1
Experiment [12] is described as follows: qHTS of pediatric cancer cell lines to identify multiple opportunities for drug repurposing: Confirmatory screen for NB1643 cells (AID 1347109). Also: nearly all actives have a fitted effect of over 45% in size. The gist of the method:
as §2

Experiment [13] can be described thus: qHTS of pediatric cancer cell lines to identify multiple opportunities for drug repurposing: Confirmatory screen for A673 cells (AID 1347110).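 Also: potency is read from the fitted curve at half-maximal effect; cells exposed to compound for 48 h before the viability read; nearly all actives have a fitted effect of over 65% in size.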 The gist of the method:
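Forty-eight-hour viability assay. Follow-up compounds ran at 11-point dilutions; positive control bortezomib at 2.3 uM final, neutral control DMSO.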

A short description of experiment [14]: qHTS of pediatric cancer cell lines to identify multiple opportunities for drug repurposing: Confirmatory screen for SK-N-MC cells (AID 1347111).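 Also: cells exposed to compound for 48 h before the readout; nearly all actives have a fitted effect of over 70% in size.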 The gist of the method:
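Metabolically active cells were quantified by ATP-dependent luminescence (CellTiter-Glo, 15 min at room temperature) following 48 h treatment. Cells had been plated at 500-1,000 per well and settled for 5 h beforehand.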

Experiment [15] is described as follows: qHTS of pediatric cancer cell lines to identify multiple opportunities for drug repurposing: Confirmatory screen for LAN-5 cells (AID 1347113). Also: nearly all actives have a fitted effect of over 65% in size. The gist of the method:
as §2

Experiment [16] in a line: qHTS of pediatric cancer cell lines to identify multiple opportunities for drug repurposing: Primary screen for Saos-2 cells (AID 1347097). Also: nearly all actives have a fitted effect of over 40% in size. The gist of the method:
as §1

The nature of experiment [17]: qHTS of pediatric cancer cell lines to identify multiple opportunities for drug repurposing: Primary screen for SK-N-SH cells (AID 1347098). Also: nearly all actives have a fitted effect of over 65% in size. Also: potency is read from the fitted curve at half-maximal effect. The method in brief:
as §3

Experiment [18] in a line: qHTS of pediatric cancer cell lines to identify multiple opportunities for drug repurposing: Primary screen for OHS-50 cells (AID 1347103). Also: nearly all actives have a fitted effect of over 40% in size. The method in brief:
as §3

Experiment [19] in a line: qHTS of pediatric cancer cell lines to identify multiple opportunities for drug repurposing: Confirmatory screen for DAOY cells (AID 1347114). The method in brief: (§4)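 Viability measured as metabolically active cells via CellTiter-Glo luminescence following 48 hours of compound exposure, 11-point dilutions in confirmatory testing. 500-1,000 cells/well plated 5 hours before dosing; controls were DMSO and 2.3 µM bortezomib.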

Experiment [20] in a line: qHTS of pediatric cancer cell lines to identify multiple opportunities for drug repurposing: Confirmatory screen for SJ-GBM2 cells (AID 1347116). Also: nearly all actives have a fitted effect of over 60% in size. The method in brief: as §4

Where “and” joins values, the source holds several entries; their conditions need not be identical. Identical values can stand only once. Results filed as inconclusive are left out. Calls of active or inactive are those of the source. Calls follow the shape of the dose curve; as a rule, active = well fitted curve in the direction sought with a large enough effect; inconclusive = small, poorly fitted or top-dose-only effect, or another doubt; inactive = no such curve, though single readings can be large; an effect the other way counts as inactive or inconclusive.

As to `CCC(=O)O[C@]1(C(=O)SCF)[C@H](C)C[C@H]2[C@@H]3C[C@H](F)C4=CC(=O)C=C[C@]4(C)[C@@]3(F)[C@@H](O)C[C@@]21C`, the Potency result in [1], in experiment [2], in experiment [3], in [4], in experiment [5] and in experiment [6] was “inactive” in each case. Moreover, the Potency entry in experiment [7], in experiment [8], in experiment [9], in experiment [10], in experiment [11] and in [12] was “inactive” in each case. Further, the Potency result in experiment [14] and in [15] was “inactive” throughout. The Potency in experiment [13] was 1.04 µM (active).
For `NNC(=O)c1ccncc1`, the Potency result in [1], in experiment [16], in experiment [17], in experiment [3], in [4] and in experiment [5] was “inactive” throughout. The Potency result in experiment [6], in experiment [18], in experiment [7], in [8], in [9] and in [11] was “inactive” each time.
Consider `C[C@@H]1CN(c2c(F)c(N)c3c(=O)c(C(=O)O)cn(C4CC4)c3c2F)C[C@H](C)N1`, for which the Potency result in experiment [1], in experiment [16], in [17], in experiment [3], in [4] and in experiment [5] was “inactive” throughout. The Potency result in [6], in [18], in experiment [7], in experiment [8], in experiment [9] and in experiment [11] was “inactive” in each case.
Turning to `C[C@]12C=CC(=O)C=C1CC[C@@H]1[C@@H]2C(=O)C[C@@]2(C)[C@H]1CC[C@]2(O)C(=O)CO`, the Potency result in experiment [1], in [16], in [17], in [3], in experiment [4] and in [5] was “inactive” throughout. Further, the Potency result in experiment [6], in [18], in experiment [7], in experiment [8], in [9] and in experiment [11] was “inactive” in each case.
For the molecule `NC(=O)c1ccc2[nH]ccc2c1`, the Potency result in [1], in experiment [2], in [17], in [3], in experiment [4] and in experiment [5] was “inactive” in each case. For the same molecule, the Potency result in experiment [6], in experiment [7], in experiment [8] and in experiment [9] was “inactive” each time.
Take `CC1=C(C(=O)O)N2C(=O)[C@@H](NC(=O)C(N)c3ccccc3)[C@H]2SC1` (some centres undefined): the Potency result in experiment [1], in experiment [16], in experiment [17], in [3], in [4] and in experiment [5] was “inactive” throughout. Moreover, the Potency entry in [6], in [18], in [7], in experiment [8], in [9] and in [11] was “inactive” each time.
Take `N=C(N)c1ccc(OCCCCCOc2ccc(C(=N)N)cc2)cc1`: the Potency entry in experiment [1], in [2], in experiment [8], in experiment [9], in experiment [10] and in [20] was “inactive” each time. The Potency was 9.61 µM (active) in experiment [17]; 20.9 µM (active) in experiment [3]; 2.46 µM (active) and 4.85 µM (active) in [5]; 18.7 µM (active) in experiment [7]; 14.7 µM (active) in experiment [19].
